PubChem BioAssay AID902 (National Center for Advancing Translational Sciences (NCATS), 2007)
“And” between values parts separate entries of the source, which are not always exact repeats. Identical values can stand only once. The campaign covered roughly 130,000 compounds. About 1,900 (1.5%) were called active. Inconclusive results (about 5%) are left out. Calls follow the shape of the dose curve; as a rule, active = well fitted cell-killing curve with a large enough effect; inconclusive = small, poorly fitted or top-dose-only effect; inactive = no such curve, though single readings can be large or run the other way. The entries come from a sample that favours actives as a whole. Some structures have more than one record in an assay (separate samples or runs), and their calls can disagree.

Assay: qHTS Screen for Compounds that Selectively Target Cancer Cells with p53 Mutations: Cytotoxicity of p53ts Cells at the Nonpermissive Temperature; also: nearly all actives have a fitted effect of over 55% in size
Conditions: H1299-p53A138V viability at 39C, ATP luminescence, 24 h; series mostly up to 46.1 µM; activity change, negative = cell killing: at the top concentration
% is scaled to controls: 0 for no effect and ±100 for the full control effect; potency is read from the fitted curve at half-maximal effect.

Row | SMILES | activity change, negative = cell killing | Potency
1 | Cn1c(=O)c(C(=O)Nc2ncccn2)c(O)c2ccccc21 | – | 12.6 µM (active)
2 | COc1ccc(C(CCN(Cc2ccc(OC)c(OC)c2)C(=O)CCl)c2ccccc2)cc1 (stereo unspecified) | – | 3.98 µM (active)
3 | CCC(CC)c1nn2cc(-c3ccccc3)nc2s1 | – | 6.31 µM (active)
4 | CCN(CCCNC(=O)CSc1cc(=O)n(C)c2cc(Cl)ccc12)c1cccc(C)c1 | 3.74% (inactive) | –
5 | O=C(c1ccc2c(c1)N(Cc1ccccc1)C(=O)c1ccccc1S2(=O)=O)N1CCCC1 | -14.6% (inactive) | –
6 | CC(C)(C)c1csc(NC2=NS(=O)(=O)c3ccccc32)n1 | – | 12.6 µM (active)
7 | c1csc(-c2nc(-c3ccncc3)no2)c1 | -9.47% (inactive) | –
8 | CC1=C(c2ccc(Cl)cc2)S(=O)(=O)N=C1N1CCN(c2cc(C)ccc2C)CC1 | 0.663% (inactive) | –
9 | CCN(C(=O)Cn1c(=O)nc(-c2ccccc2)c2cc(Cl)ccc21)c1cccc(C)c1 | – | 15.8 µM (active)
10 | COc1ccc(NC(=O)c2c(C)oc3c2CCCC3)cc1 | -9.84% (inactive) | –
11 | Fc1ccc(C(Nc2ccc(Cl)c(C(F)(F)F)c2)c2nnc(-c3ccccc3)o2)cc1 (stereo unspecified) | 3.27% (inactive) | –
12 | CC(C)c1nc(-c2ccccn2)no1 | -4.4% (inactive) | –
13 | CCc1cccc(NC(=O)Cn2nc(CC)n3c(cc4cc(C)ccc43)c2=O)c1 | – | 25.1 µM (active)
14 | O=C(c1cccc(Br)c1)N1CCN(Cc2cc(=O)n3nc(-c4ccccc4)sc3n2)CC1 | 8.96% (inactive) | –
15 | Cc1noc(/C=C/N(C)C)c1S(=O)(=O)N1CCCC(C(=O)Nc2cccc(F)c2)C1 (stereo unspecified) | -0.583% (inactive) | –
16 | CN1CCCC1CCO[C@@](C)(c1ccccc1)c1ccc(Cl)cc1 (stereo partly specified) | -25.6% (inactive) | –
17 | O=C(Cn1c(=O)sc2ccccc21)Nc1nc2c(s1)CCCC2 | -3.55% (inactive) | –
18 | CCOC(=O)c1ccc(NC(=O)c2nc(SCc3ccc(F)cc3)ncc2Cl)cc1 | -9.35% (inactive) | –
19 | NC(=O)CSc1oc(-c2cccs2)nc1S(=O)(=O)c1ccccc1 | 11.5% (inactive) | –
20 | CC1CCc2noc(NC(=O)c3ccc([N+](=O)[O-])cc3)c2C1 (stereo unspecified) | 2.77% (inactive) | –
21 | COc1ccc2cc(-c3nc(Cl)c4c5c(sc4n3)CC(C)CC5)c(=O)oc2c1 (stereo unspecified) | 8.48% (inactive) | –
22 | Cn1c(=O)n(Cc2c(F)cccc2Cl)c(=O)c2c1nc1n2CCN1c1ccc(F)cc1 | -11.7% (inactive) | –
23 | CCOC(=O)CNC(=O)c1cc2c(=O)n3cccc(C)c3nc2s1 | -21.7% (inactive) | –
24 | COc1cccc(C(=O)Nc2ccc3nc4n(c(=O)c3c2)CCCCC4)c1 | -25.8% (inactive) | –

Row | SMILES | activity change, negative = cell killing | Potency
25 | Cc1c(NC(=O)Cc2ccccc2)cccc1-c1nc2cccnc2s1 | 0.432% (inactive) | –
26 | c1ccc(CNc2ncnc3[nH]ncc23)cc1 | 29.4% (inactive) | –
27 | CN(C(=O)c1ccc2c(c1)N(Cc1cccc(Cl)c1)C(=O)c1ccccc1S2=O)C1CCCCC1 (stereo unspecified) | 15.2% (inactive) | –
28 | CC(=O)Nc1ccc(S(=O)(=O)N2CCN(C(=O)c3ccccc3F)CC2)cc1 | 3.21% (inactive) | –
29 | Cn1nnnc1SCCNCc1ccc(Cl)c(Cl)c1 | 11.3% (inactive) | –
30 | Cc1cccc(-n2ccnc2SCC(=O)Nc2cc(C(F)(F)F)ccc2Cl)c1 | -21.3% (inactive) | –
31 | COc1ccccc1CNc1ncnc2ccc(-c3ccc4c(c3)OCO4)cc12 | -3.34% (inactive) | –
32 | Cc1ccsc1C(=O)OCC(=O)c1cc2ccccc2o1 | -18.4% (inactive) | –
33 | CCOc1ccc(C2C(C(=O)NC)=C(C)Nc3nc4ccccc4n32)cc1OC (stereo unspecified) | 8.77% (inactive) | –
34 | O=C(O)c1ccc(Cn2c(SCc3ccc(F)cc3)nc3ccncc32)cc1 | -19.3% (inactive) | –
35 | CCc1ccc(-n2nc(C)c3c(C)cc(=O)n(CC(=O)Nc4ccc(F)cc4C)c32)cc1 | -8.83% (inactive) | –
36 | Cc1cccc(N2CCN(S(=O)(=O)c3ccc4[nH]c5c(c4c3)CCCCC5)CC2)c1C | 7.92% (inactive) | –
37 | O=C(CCOc1ccccc1)N(Cc1cccnc1)c1nc2ccc(Cl)cc2s1 | 2.01% (inactive) | –
38 | COc1ccc(CNC(=O)c2ccc3c(c2)nc2n3CCOC2)c(OC)c1 | -4.85% (inactive) | –
39 | O=C(Cn1nnc(-c2ccccc2)n1)NCc1ccccc1 | 6.92% (inactive) | –
40 | COC(=O)c1sc(NC(=O)c2csc3c2CCCC3)nc1C | 12.2% (inactive) | –
41 | O=C(NCC(c1ccc2c(c1)OCO2)N1CCN(c2ccccc2)CC1)C(=O)Nc1ccccc1F (stereo unspecified) | -23.6% (inactive) | –
42 | CCc1ccc(CNC(=O)c2ccc(CS(=O)c3ccc(Br)cc3)o2)cc1 (stereo unspecified) | -14.8% (inactive) | –
43 | c1ccc2[nH]c(NCCN3CCOCC3)nc2c1 | 2.07% (inactive) | –
44 | O=C(CN1CCN(Cc2ccc(Cl)cc2)C1=O)NCc1ccc(F)cc1 | 3.47% (inactive) | –
45 | COC(=O)Cc1nc2ccccc2[nH]1 | -9.69% (inactive) | –
46 | COc1ccc(-n2ncc3c(N4CCc5ccccc54)ncnc32)cc1 | -10.2% (inactive) | –
47 | c1ccc(-n2ncc(-c3nn[nH]n3)n2)cc1 | -2.58% (inactive) | –
48 | CCOC(=O)c1c(C)[nH]c(C)c1S(=O)(=O)N1CCCC(C(=O)NCc2ccccc2Cl)C1 (stereo unspecified) | 2.61% (inactive) | –

Row | SMILES | activity change, negative = cell killing | Potency
49 | COc1ccc(Br)cc1CNC(=O)c1cc(=O)[nH]c2ccc(S(=O)(=O)N3CCCC3)cc12 | -16.2% (inactive) | –
50 | COc1ccccc1N1CCN(C(=O)CN(Cc2ccc(Cl)cc2)S(C)(=O)=O)CC1 | -9.34% (inactive) | –
51 | CCN(c1ncnc2c1cnn2-c1ccc(C)cc1)C1CCCCC1 | – | 20 µM (active)
52 | COc1ccc(-c2cc(-c3nc(-c4cc(OC)c(OC)c(OC)c4)no3)[nH]n2)c(OC)c1 | -1.36% (inactive) | –
53 | COc1ccc(-n2ncc3c(N4CCCc5ccccc54)ncnc32)cc1 | – | 10 µM (active)
54 | CCCCOc1ccc(C(=O)N2CC(=O)Nc3ccc(Br)cc3C2c2ccc(F)cc2)cc1 (stereo unspecified) | 6.43% (inactive) | –
55 | CCCN(C(=O)Cn1cc(S(=O)(=O)N2CCN(c3ccccc3F)CC2)c2ccccc2c1=O)c1cccc(C)c1 | 11.6% (inactive) | –
56 | CCOc1ccc(N(Cc2ccccc2)C(=O)c2nc(S(C)(=O)=O)ncc2Cl)cc1 | – | 3.98 µM (active)
57 | Cc1nc2sc(C(c3ccco3)N3CCOCC3)c(O)n2n1 (stereo unspecified) | 11.5% (inactive) | –
58 | CCCCOc1ccc(CN2C(=O)C(=O)c3cc(Br)cc(C)c32)cc1OC | – | 7.94 µM (active)
59 | Cc1c2cnn(-c3ccccc3)c(=O)c2c(C)n1C(C)C(=O)Nc1ccc(Br)cc1F (stereo unspecified) | 6.87% (inactive) | –
60 | Cc1ccccc1-n1c(C)cc(/C=C2\NC(=O)NC2=O)c1C | – | 8.91 µM (active)
61 | Cc1oc2ccc(O)c(CN3CCCCC3)c2c1C(=O)Nc1cccc(C(F)(F)F)c1 | – | 12.6 µM (active)
62 | CCN(CC)S(=O)(=O)c1cccc(C(=O)Nc2ccccc2)c1 | -12% (inactive) | –
63 | COc1ccc(Cn2c(=O)c3oc4ccccc4c3n(CC(=O)Nc3ccc(F)cc3F)c2=O)cc1 | -13.5% (inactive) | –
64 | CN1CCC[C@@H]1CCO[C@](C)(c1ccccc1)c1ccc(Cl)cc1 | – | inactive and 12.6 µM (active)
65 | Cc1ccc(CCNC(=O)c2ccc3c(c2)N(Cc2cc(C)ccc2C)C(=O)c2ccccc2S3=O)cc1 (stereo unspecified) | 1.71% (inactive) | –
66 | Cc1ccccc1NC(=O)c1ccccc1 | 2.54% (inactive) | –
67 | CC1CCN(S(=O)(=O)c2ccc3c(c2)N(CC(=O)NCCc2ccccc2)C(=O)CO3)CC1 | -9.14% (inactive) | –
68 | Cc1nn2c3cc(N4CCOCC4)ccc3nc2c2ccccc12 | – | 2 µM (active)
69 | COC(=O)c1nc2ccccc2s1 | 5.71% (inactive) | –
70 | Cc1cccc(NC(=O)c2cc(S(=O)(=O)N3CCC4(CC3)OCCO4)ccc2F)c1 | 5.17% (inactive) | –
71 | CCc1ccc(NC(=O)CCS(=O)(=O)c2cc3c(cc2Cl)NC(=O)CO3)cc1 | -21.4% (inactive) | –
72 | CC(C)n1c(-c2cccs2)nc2ccccc21 | -17.5% (inactive) | –

Row | SMILES | activity change, negative = cell killing | Potency
73 | CCc1ccc(CNC(=O)c2cc3cc4ccc(OC)cc4nc3o2)cc1 | 22.4% (inactive) | –
74 | CCN(CC)S(=O)(=O)c1cc(C(=O)Nc2ccccn2)ccc1C | – | 12.6 µM (active)
75 | Cc1ccc(N(CC(=O)NCc2ccc(Cl)cc2)S(=O)(=O)N(C)C)cc1 | -7.17% (inactive) | –
76 | CCOC(=O)c1c(S(=O)(=O)N2CCCC(C(=O)NCc3ccc(F)cc3)C2)c(C)n(CC)c1C (stereo unspecified) | -13.8% (inactive) | –
77 | CCCS(=O)(=O)c1c(Nc2ccccc2C)sc(C(=O)c2ccccc2)c1N | -12.5% (inactive) | –
78 | CCN(CCCNC(=O)c1ccc(Sc2ccc(C)cc2)c(NC(C)=O)c1)c1cccc(C)c1 | -24.9% (inactive) | –
79 | NC(=O)c1ccccc1NC(=O)c1ccccc1F | 5.04% (inactive) | –
80 | CCC(C(=O)Nc1cccc(-c2nc3cccnc3s2)c1C)c1ccccc1 (stereo unspecified) | 18.6% (inactive) | –
81 | COc1cc(CNCCSc2nnnn2C)ccc1OCc1ccc(Cl)cc1Cl | – | 25.1 µM (active)
82 | Cn1c(=O)nc2n(-c3ccc(Br)cc3)c3cccc(Cl)c3cc-2c1=O | 8.85% (inactive) | –
83 | CCn1cc2nc(SCc3ccccc3Cl)n(CCc3ccccc3)c(=O)c2n1 | -22% (inactive) | –
84 | Cc1csc(-c2nc3ccccc3n2C)n1 | – | 25.1 µM (active)
85 | COC(=O)c1sc2ncccc2c1-n1c(C)ccc1C | -13.8% (inactive) | –
86 | Cc1ccsc1C(=O)OCC(=O)c1cc(C)n(CC2CCCO2)c1C (stereo unspecified) | – | 7.94 µM (active)
87 | Cc1cccc(-n2ncc3c(N4CCc5ccccc54)ncnc32)c1 | -5.45% (inactive) | –
88 | COc1cccc(-n2cc(C(=O)NCc3cccc(Cl)c3)c3ccccc3c2=O)c1 | -14.9% (inactive) | –
89 | O=C(COc1ccccc1F)Nc1ccc(C(=O)OCc2cc(=O)n3nc(C4CC4)sc3n2)cc1 | -13.1% (inactive) | –
90 | CCCc1nn2c(=O)cc(COC(=O)c3ccc(NC(=O)COc4ccc(F)cc4)cc3)nc2s1 | 11.1% (inactive) | –
91 | CC(C)c1ccc(-c2nn[nH]n2)cc1 | – | 12.6 µM (active)
92 | Cn1c(=NC(=O)c2cnccn2)sc2ccccc21 | – | 10 µM (active)
93 | Cn1nc(-c2ccccc2)c(-c2ccccc2)c(C(=O)Nc2ccc(S(N)(=O)=O)cc2)c1=O | -13.6% (inactive) | –
94 | COc1ccc(NS(=O)(=O)c2cc3c4c(c2)CC(=O)N4CCC3)cc1Cl | -7.45% (inactive) | –
95 | O=c1oc2cc(O)ccc2cc1-c1ccc(F)cc1 | 7.63% (inactive) | –
96 | CCOC(=O)c1cccc(NC(=O)c2cc(CN3CCCC3)on2)c1 | -17.2% (inactive) | –
